For assay [1], the target named is Glutathione peroxidase 1 (Homo sapiens) (UniProt P07203). Nature of the assay: Primary qHTS Assay for Inhibitors of Recombinant Selenoprotein Glutathione Peroxidase 1 (GPX1) (AID 1845191). Note: nearly all actives have a fitted effect of over 65% in size. The essentials: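 NADPH consumption tracked by fluorescence at 340/450 nm between t=0 and t=15 min, room temperature. Final mix: 10 nM GPX1, 100 nM glutathione reductase, 1 mM GSH, 0.5 mM NADPH, 0.5 mM cumene hydroperoxide, 0.01% BSA; 30 min compound–enzyme preincubation.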
For orientation: In qHTS, concentration-response curves come from the screen itself.

The target of assay [2] is Phospholipid hydroperoxide glutathione peroxidase GPX4 (Homo sapiens) (UniProt P36969). Nature of the assay: Primary qHTS Assay for Inhibitors of Recombinant Selenoprotein Glutathione Peroxidase 4 (GPX4) (AID 1845192). Note: nearly all actives have a fitted effect of over 65% in size. The essentials:
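NADPH consumption followed by fluorescence at 340/450 nm, t=0 and after 15 min at room temperature. Reaction started with cumene hydroperoxide (0.5 mM final) after 30 min compound–GPX4 preincubation; final 200 nM GPX4, 100 nM GR, 1 mM GSH, 0.5 mM NADPH.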

The nature of assay [3]: Quantitative High-Throughput drug screen in 47 multiple myeloma cell lines against the NCATS MIPE library collection: Delta47_JCRB cell viability assay (AID 1918925; note: nearly all actives have a fitted effect of over 45% in size; note: potency is the fitted concentration of half-maximal effect). In outline:
(§1)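 Myeloma cells (500 per well) were exposed to MIPE 4.0 compounds by pin transfer and incubated 48 hours at 37C, 5% CO2. Viability was read as ATP by CellTiter-Glo luminescence, normalised to DMSO (100%) and media-only (0%) wells.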

A short description of assay [4]: Quantitative High-Throughput drug screen in 47 multiple myeloma cell lines against the NCATS MIPE library collection: EJM_DSMZ cell viability assay (AID 1918926; note: nearly all actives have a fitted effect of over 30% in size; note: potency is the fitted concentration of half-maximal effect). In outline: as §1
Assay [5] can be described thus: Quantitative High-Throughput drug screen in 47 multiple myeloma cell lines against the NCATS MIPE library collection: AMO1_DSMZ cell viability assay (AID 1918927; note: nearly all actives have a fitted effect of over 30% in size; note: potency is the fitted concentration of half-maximal effect). The essentials: as §1
Assay [6] is described as follows: Quantitative High-Throughput drug screen in 47 multiple myeloma cell lines against the NCATS MIPE library collection: ARD_JJKsccE7 cell viability assay (AID 1918929; note: potency is the fitted concentration of half-maximal effect). In outline:
as §1

Assay [7] can be described thus: Quantitative High-Throughput drug screen in 47 multiple myeloma cell lines against the NCATS MIPE library collection: Karpas620_DSMZ cell viability assay (AID 1918959). Note: nearly all actives have a fitted effect of over 30% in size. Note: potency is the fitted concentration of half-maximal effect. The essentials:
as §1

The nature of assay [8]: Quantitative High-Throughput drug screen in 47 multiple myeloma cell lines against the NCATS MIPE library collection: KMM1_JCRB cell viability assay (AID 1918960). Note: nearly all actives have a fitted effect of over 30% in size. Note: potency is the fitted concentration of half-maximal effect. In outline: (§2)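 Viability screen: myeloma cells (500/well) incubated 48 h at 37 °C, humidified 5% CO2, with pinned library compounds; CellTiter-Glo added, luminescence read; DMSO wells set 100%, medium-only wells 0%.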

Assay [9] can be described thus: Quantitative High-Throughput drug screen in 47 multiple myeloma cell lines against the NCATS MIPE library collection: Karpas417_ECACC cell viability assay (AID 1918961). Note: potency is the fitted concentration of half-maximal effect. The conditions noted are these: Karpas417 myeloma viability, CellTiter-Glo ATP luminescence, 48 h; viability (% of DMSO): at 45.8 µM (top of the series). In outline: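 CellTiter-Glo ATP luminescence gave viability after 48 h compound treatment at 37C of 500 multiple myeloma cells per well. Normalisation used DMSO-only wells as 100% and media-only wells as 0% viability; primary qHTS of approved and investigational drugs.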
A general note: ATP-based viability assays read luminescence as a measure of living cells.

Assay [10] can be described thus: Quantitative High-Throughput drug screen in 47 multiple myeloma cell lines against the NCATS MIPE library collection: JIM1_ECACC cell viability assay (AID 1918964; note: potency is the fitted concentration of half-maximal effect). In outline: as §1
A short description of assay [11]: Quantitative High-Throughput drug screen in 47 multiple myeloma cell lines against the NCATS MIPE library collection: FR4_PLB cell viability assay (AID 1918924; note: nearly all actives have a fitted effect of over 35% in size; note: potency is the fitted concentration of half-maximal effect). In outline: as §1
The nature of assay [12]: Quantitative High-Throughput drug screen in 47 multiple myeloma cell lines against the NCATS MIPE library collection: ARP1_JJKsccF8 cell viability assay (AID 1918928; note: nearly all actives have a fitted effect of over 40% in size; note: potency is the fitted concentration of half-maximal effect). The essentials:
as §2

Assay [13] can be described thus: Quantitative High-Throughput drug screen in 47 multiple myeloma cell lines against the NCATS MIPE library collection: JIM3_ECACC cell viability assay (AID 1918963; note: nearly all actives have a fitted effect of over 35% in size; note: potency is the fitted concentration of half-maximal effect). The essentials:
as §1

Assay [14] in a line: Quantitative High-Throughput drug screen in 47 multiple myeloma cell lines against the NCATS MIPE library collection: KHM11_PLB cell viability assay (AID 1918962). Note: nearly all actives have a fitted effect of over 35% in size. In outline:
as §1

The target in assay [15] is Luciferin 4-monooxygenase (Photinus pyralis) (UniProt P08659). Nature of the assay: Primary firefly luciferase (FLuc) qHTS assay for identification of artifact compounds. (AID 1845220). Note: nearly all actives have a fitted effect of over 60% in size. The essentials:
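Cell-free, 1536-well qHTS. Buffer pH 7.6 with 0.01% Tween-20 and 0.05% BSA; 10 uM D-luciferin, 10 uM ATP; 10 nM P. pyralis luciferase; luminescence after 5 min.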

The nature of assay [16]: Primary fluorescence-based thiol-reactive (MSTI) qHTS assay for identification of artifact compounds. (AID 1845221).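 Note: thiol-reactive compounds lower the probe fluorescence signal; nearly all actives have a fitted effect of over 65% in size.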 In outline: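 One-hour, room-temperature, dark incubation of compound with 4 uM MSTI in PBS (pH 7.4, 2% DMSO) precedes a fluorescence read at 525 nm excitation, 598 nm emission; Hill-equation fitting yields concentration-response values.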
For assay [17], the system named is Nanoluciferase (engineered Oplophorus gracilirostris luciferase). Put plainly: Primary Nanoluciferase (NLuc) qHTS assay for identification of artifact compounds. (AID 1845222). The essentials:
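Compounds are pinned into diluted (1:55) conditioned medium of NLuc-expressing S16 cells and held 15 min at room temperature protected from light. Nano-Glo substrate follows, and luminescence is read 5 min later.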

Assay [18] in a line: Primary redox qHTS assay for identification of artifact compounds. (AID 1845223). The essentials:
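Redox-cycling detection via DTT (250 uM final) oxidation coupled to Amplex Red (25 uM)/HRP (250 mU/mL) in HBSS. 15 min preincubation plus 30 min after DTT, room temperature. Ex/Em 525/598 nm; 4-parameter Hill fit against DMSO and 10 uM DA3003.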

The structures appear in SMILES notation. Inconclusive results are not listed. The source made the active and inactive calls. Calls come from the whole dose curve; as a rule, active = well fitted curve in the direction sought with a large enough effect; inconclusive = small, poorly fitted or top-dose-only effect, or another doubt; inactive = no such curve, though single readings can be large; an effect the other way counts as inactive or inconclusive. Peptide text beside a SMILES is read from it.

Phospholipid hydroperoxide glutathione peroxidase GPX4 (Homo sapiens), sequence (P36969 whole entry, looked up): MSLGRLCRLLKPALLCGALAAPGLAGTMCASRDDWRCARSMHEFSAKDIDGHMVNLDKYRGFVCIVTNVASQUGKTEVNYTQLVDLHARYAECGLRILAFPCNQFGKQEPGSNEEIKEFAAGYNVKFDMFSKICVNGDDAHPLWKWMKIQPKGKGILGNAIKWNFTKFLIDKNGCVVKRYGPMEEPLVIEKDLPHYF
Glutathione peroxidase 1 (Homo sapiens), sequence (P07203 whole entry, looked up): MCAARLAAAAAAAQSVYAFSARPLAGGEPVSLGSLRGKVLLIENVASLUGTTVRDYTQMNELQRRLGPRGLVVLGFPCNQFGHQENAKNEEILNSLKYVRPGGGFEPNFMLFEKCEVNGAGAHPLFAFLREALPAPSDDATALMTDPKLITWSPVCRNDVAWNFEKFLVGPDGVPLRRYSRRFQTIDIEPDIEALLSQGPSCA

`O=C(NCC1CCCCN1)c1cc(OCC(F)(F)F)ccc1OCC(F)(F)F` (centres undefined): the Potency result in assay [1], in assay [2] and in [4] was “inactive” throughout. Moreover, the Potency in assay [3] is 8.33 µM (active); in assay [5] it was 3.32 µM (active); in assay [6], 3.72 µM (active); in assay [7], 1.32 µM (active); in assay [8], 2.64 µM (active); in [9], 0.0743 µM (active). Moreover, the Potency in assay [10] is 1.87 µM (active).

As to `Cc1nc2n(c(=O)c1CCN1CCC(c3noc4cc(F)ccc34)CC1)CCCC2`, the Potency entry in [1], in assay [11], in assay [4], in [5], in [12] and in assay [6] was “inactive” each time. Further, the Potency result in assay [7], in assay [9] and in [13] was “inactive” in each case.

As to `COC(=O)[C@H](Cc1ccccc1)NC(=O)[C@@H](N)CC(=O)O` (H-Asp-Phe-OMe), the Potency entry in assay [1], in assay [11], in [3], in assay [4], in [5] and in assay [12] was “inactive” each time. Besides, the Potency result in [6], in assay [7], in [14], in assay [13] and in assay [10] was “inactive” in each case.

On to `Nc1ncn([C@H]2C[C@H](O)[C@@H](CO)O2)c(=O)n1`, for which the Potency entry in assay [1], in [11], in assay [4] and in assay [14] was “inactive” in each case. For the same molecule, the Potency is 0.418 µM (active) in assay [6], 0.132 µM (active) in assay [7] and 0.296 µM (active) in [8].

As for `O=C(NCCO[N+](=O)[O-])c1cccnc1`, the Potency result in [1], in assay [11], in assay [4], in assay [12], in assay [6] and in assay [7] was “inactive” throughout. In addition, the Potency result in assay [8], in assay [13] and in assay [10] was “inactive” in each case.

For the molecule `COC(=O)C1=C(C)NC(C)=C(C(=O)OCCCN2CCC(c3ccccc3)(c3ccccc3)CC2)C1c1cccc([N+](=O)[O-])c1` (centres undefined), the Potency entry in assay [1], in assay [11], in assay [4], in assay [5], in assay [6] and in assay [7] was “inactive” throughout.

Regarding `NC(=O)Cc1cccc(C(=O)c2ccccc2)c1N`, the Potency result in [1], in assay [3], in [4], in assay [5], in [6] and in [7] was “inactive” in each case. Further, the Potency result in assay [8] and in assay [14] was “inactive” throughout.

`O=C(NC(Cc1cc(=O)[nH]c2ccccc12)C(=O)O)c1ccc(Cl)cc1` (centres undefined): the Potency result in [1], in assay [2], in assay [11], in [12], in assay [6] and in [9] was “inactive” each time. In assay [4], the Potency is 4.69 µM (active).

For `Clc1ccc(C(Cn2ccnc2)OCc2ccsc2Cl)c(Cl)c1` (centres undefined), the Potency result in assay [1] and in [2] was “inactive” in each case. Also, the Potency in assay [4] is 14.8 µM (active); in [5], 18.7 µM (active); in assay [9], 18.7 µM (active).

On to `COc1cc(Nc2c(C#N)cnc3cc(OCCCN4CCN(C)CC4)c(OC)cc23)c(Cl)cc1Cl`, for which the Potency result in assay [1], in [15] and in assay [16] was “inactive” each time. The molecule was called inactive in assay [17] and in assay [18]. Besides, the Potency in [11] is 23.5 µM (active); in [3] it was 3.72 µM (active); in assay [4] it was 23.5 µM (active); in assay [5] it was 8.33 µM (active); in assay [12], 18.7 µM (active); in [7] it was 11.8 µM (active). In addition, the Potency in assay [13] was 18.7 µM (active).

For the origin of these results see PubChem BioAssay (NCATS).
